Among all 360,000 compounds or so, about 2,100 (0.58%) were called active. Only a selection was taken, and actives are over-represented in it overall. A number with no mark means an inactive call. Rule as the data show it: active = inhibition above about 36%; inactive = the rest.

The target of the assay is NEDD8-conjugating enzyme Ubc12 (Homo sapiens) + NEDD8-activating enzyme E1 regulatory subunit (Homo sapiens) (UniProt P61081+Q13564). Kind of assay: NEDD8 transfer onto cullin, blockade – biochemical, TR-FRET, uHTS, NAE and Ubc12, primary screen (AID 651699). As to conditions: TR-FRET cullin neddylation, at 25 µM, hits give high values.
NEDD8-conjugating enzyme Ubc12 (Homo sapiens) + NEDD8-activating enzyme E1 regulatory subunit (Homo sapiens), sequence (P61081 whole entry, looked up): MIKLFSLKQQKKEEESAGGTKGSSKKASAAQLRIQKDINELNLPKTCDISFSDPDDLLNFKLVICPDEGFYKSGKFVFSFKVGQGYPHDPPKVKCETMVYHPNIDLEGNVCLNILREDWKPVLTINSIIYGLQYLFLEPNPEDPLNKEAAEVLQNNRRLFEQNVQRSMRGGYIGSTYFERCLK
NEDD8-conjugating enzyme Ubc12 (Homo sapiens) + NEDD8-activating enzyme E1 regulatory subunit (Homo sapiens), sequence (Q13564 whole entry, looked up): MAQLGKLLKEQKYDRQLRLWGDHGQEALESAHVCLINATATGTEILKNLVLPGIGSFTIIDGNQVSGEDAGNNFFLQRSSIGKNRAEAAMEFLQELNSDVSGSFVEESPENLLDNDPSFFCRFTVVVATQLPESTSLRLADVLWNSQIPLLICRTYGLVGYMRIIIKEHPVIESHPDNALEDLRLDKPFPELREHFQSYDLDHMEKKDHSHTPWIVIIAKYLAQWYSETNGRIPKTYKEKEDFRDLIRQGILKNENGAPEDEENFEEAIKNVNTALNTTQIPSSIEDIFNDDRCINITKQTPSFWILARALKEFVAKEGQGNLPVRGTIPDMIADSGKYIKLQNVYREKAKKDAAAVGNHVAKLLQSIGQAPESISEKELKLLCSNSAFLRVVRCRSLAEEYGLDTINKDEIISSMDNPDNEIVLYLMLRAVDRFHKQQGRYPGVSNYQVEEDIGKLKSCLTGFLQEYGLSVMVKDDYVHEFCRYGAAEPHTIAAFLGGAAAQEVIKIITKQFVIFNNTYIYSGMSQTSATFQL
Take `O=C1Nc2ccc([N+](=O)[O-])cc2C1=Nc1cccc(CO)c1`: the inhibition is -19.4%.

Take `COc1ccc(CNC(=O)CN(c2ccc(OC)c(Cl)c2)S(=O)(=O)c2ccc(C)cc2)cc1`: the inhibition was 8.36%.

`Cc1ccc(NC(=O)CN(C)C(=O)COC(=O)C(C)(C)Oc2ccc(Cl)cc2)cc1`: the inhibition was 9.98%.

For the compound `Cc1noc(C)c1CCC(=O)O`, the inhibition was -7.17%.

`CC(C(=O)NC1CCCC1)N1CCN(S(=O)(=O)c2ccccc2Cl)CC1` (stereo not drawn): the inhibition is -0.01%.

With `CCOC(=O)c1cnc(SCC(=O)Nc2cccc(OC)c2)nc1N`, the inhibition was -0.72%.

On to `Nc1nnnn1CC(=O)N/N=C/c1ccc(-c2cccc(Cl)c2)o1`, for which the inhibition is 49.1% (active).

For the compound `CCCCN(C=O)c1c(CC)nc2c(OCc3ccccc3C(=O)OC)cccn12`, the inhibition is 8.99%.

For the compound `COc1cc(C2C(C(=O)c3cccs3)=C(O)C(=O)N2CCN2CCOCC2)ccc1OCCC(C)C` (stereo not drawn), the inhibition was -13.5%.

For `CN(C)c1nc(N)nc(CSc2nnnn2-c2cccc3ccccc23)n1`, the inhibition was -6.09%.

Regarding `COc1ccc(OC)c(/C=N/NC(=O)c2ccc[n+](CC(=O)c3ccccc3)c2)c1`, the inhibition was -1.66%.

Consider `COC(=O)c1ccc2nc(-c3ccc(Cl)cc3)c(Cc3cccc(F)c3)n2c1`, for which the inhibition is 25.5%.

As to `Cc1cc(=O)[nH]c(Nc2cccc(Br)c2)n1`, the inhibition was -6.28%.

As for `O=C(O)C1C2C=CC(C2)C1C(=O)NCc1ccccc1` (stereo not drawn), the inhibition was -4.12%.

As for `CCCCC(=O)N(C)c1c(CC)nc2c(OCc3ccc(Cl)cc3Cl)cccn12`, the inhibition is 8.51%.

On to `N#Cc1cccc(OC(=O)c2ccc3c(=O)n4c(nc3c2)CCC4)c1`, for which the inhibition is -4.93%.

Regarding `COc1ccccc1-c1cc(NC(C)=O)c2ncc(-c3ccc(F)cc3)n2c1`, the inhibition was 38.6%.

For `COCOCCn1cc(CN2CCS(=O)(=O)N(Cc3ccc(-c4ccc(OC)cc4)cc3)C(CC(C)C)C2=O)nn1` (stereo not drawn), the inhibition was -8.33%.

As to `COc1ccc(-c2cc(C(=O)N(C)CC(=O)Nc3ccccc3Cl)c3ccccc3n2)cc1OC`, the inhibition is 46.6% (active).

For `O=C(NNC(=O)C1CCC1)c1ccccc1`, the inhibition was -19.3%.

For the compound `NC(=O)C1CCN(C(=O)/C(=C/c2ccco2)NC(=O)c2ccccc2)CC1`, the inhibition is 2.01%.

Take `COc1cc2ccccc2cc1C(=O)Nc1ccncc1`: the inhibition was 42.2% (active).

For the compound `COc1ccc(OC)c(C(C)NC(=S)Nc2ccc(S(=O)(=O)Nc3ncccn3)cc2)c1` (stereo not drawn), the inhibition was 5.42%.

Consider `CCOc1ccc(C2c3[nH]c4ccccc4c3CCN2Cc2cn(CC)nc2C)cc1` (stereo not drawn), for which the inhibition was 22.4%.

Consider `C[N+](C)(C)CCNC(=O)c1c[nH]c2ccccc12`, for which the inhibition was 16.8%.

For the compound `O=C(c1ccc(Cl)s1)N(Cc1nnc(-c2ccccc2Cl)o1)C1CC1`, the inhibition is 12.9%.

As for `CCN(/N=C/c1ccc(N(C)C)cc1)c1nc2ccccc2[nH]1`, the inhibition was 47.9% (active).

As to `O=C(CCN1C(=O)C2C3CCC(C3)C2C1=O)Nc1ccc(Cl)cc1Cl` (stereo not drawn), the inhibition was 5.46%.

With `COc1ccccc1N(C)S(=O)(=O)c1ccc(Cl)c(C(=O)Nc2ccncc2)c1`, the inhibition was 13.9%.

As to `CN(C)CCN=c1cc(-c2ccccc2)oc2ccc(Cl)cc12`, the inhibition is -18.1%.

`CN(C)c1ccc2c(=O)[nH][nH]c(=O)c2c1`: the inhibition was 33.3%.

Regarding `CC(C)CN(C(=O)COC(=O)c1ccc2ccccc2c1)c1c(N)n(Cc2ccccc2)c(=O)[nH]c1=O`, the inhibition was 3.53%.

`Cc1cc(NC(=O)c2ccccc2C)no1`: the inhibition was -11.1%.

Regarding `C1=C(N2CCOCC2)/C(=C/c2nc3ccccc3[nH]2)CC1`, the inhibition was 43% (active).

Consider `Cc1cc(N)n2nc(-c3ccc(C(C)(C)C)cc3)cc2n1`, for which the inhibition is 40.5% (active).

On to `Cc1nc2sc(C(=O)c3ccccc3)c(N)c2c2c1CCCC2`, for which the inhibition is 47.1% (active).

With `O=C(NC(Cc1c[nH]c2ccccc12)C(=O)N/N=C/c1ccc(Br)cc1)c1cccs1` (stereo not drawn), the inhibition is -5.72%.

In the case of `CC1=CC(C)(C)N(C(=O)CSc2nnc(-c3ccccc3)o2)c2ccc(C)cc21`, the inhibition is -0.38%.

As to `COc1ccc(S(=O)(=O)N2CCN(C)CC2)c(C)c1`, the inhibition was -9.29%.

Consider `CC(C)(C)NS(=O)(=O)CC12CCC(CC1=O)C2(C)C` (stereo not drawn), for which the inhibition is 4.11%.

`CNC(=S)NNC(=O)c1oc2nc(-c3ccccc3)cc(-c3ccco3)c2c1N`: the inhibition was 29.8%.

`CC(=O)Oc1c(C(=O)c2nnc(C)o2)c(=O)n(Cc2ccccc2)c2ccccc12`: the inhibition is 40% (active).

For `COc1ccc(-c2cc3c(c4c2ccn4C)C2CCC3C2)cn1` (stereo not drawn), the inhibition was -50.3%.

For `OC(COCc1ccco1)CN1CCN(c2ccccc2)CC1` (stereo not drawn), the inhibition was -1.36%.

`O=C(Nc1c(Br)cc2c(c1Br)Cc1ccccc1-2)C(F)(F)F`: the inhibition was -31.9%.

Take `CCSC1=NCCN1C(=O)c1ccc(S(=O)(=O)N(CC)CC)cc1`: the inhibition was -10.5%.

With `O=C(NC1CC1)C(Cc1ccccc1)NS(=O)(=O)c1ccccc1F` (stereo not drawn), the inhibition is -5.68%.

With `CC(=O)c1c(Nc2ccccc2)sc(C(=O)c2ccccc2)c1C`, the inhibition is 5.82%.

`CCOc1ccc2[nH]c(=O)c(CN(Cc3nnnn3CCc3ccccc3)CC3CCCO3)cc2c1` (stereo not drawn): the inhibition was 44% (active).

Take `O=C(Nc1cc(F)ccc1F)c1ccc2c(=O)n3c(nc2c1)CCC3`: the inhibition was 8.53%.

Consider `CC(Oc1ccccc1[N+](=O)[O-])C(=O)N/N=C/c1ccoc1` (stereo not drawn), for which the inhibition was -9.94%.

For the compound `COc1cccc(OC)c1C(=O)Nc1ccc(Cc2ccncc2)cc1`, the inhibition is 7.29%.

Regarding `COc1ccc2oc(C(=O)NCC(Cc3ccccc3)N(C)C)c(C)c2c1` (stereo not drawn), the inhibition was 43.3% (active).

Take `Clc1cccc(Cc2c(-c3cccc(Cl)c3)nc3ccc(Cl)cn23)c1`: the inhibition is -36.7%.

Turning to `COc1cc2c(cc1NC(=O)COC(=O)/C=C/c1ccccc1)oc1ccccc12`, the inhibition is 29.1%.

Turning to `COc1cccc(/C=N/NC(=O)C(=O)N2CCCC2)c1`, the inhibition is -14.6%.

Regarding `O=C1c2ccccc2S(=O)(=O)c2cc(N3CCN(c4ccccn4)CC3)ccc21`, the inhibition was -31.5%.

On to `CN(CC(=O)Nc1cccc(F)c1)C(=O)C1CC(=O)N(CCc2ccccc2)C1` (stereo not drawn), for which the inhibition was -1.18%.

With `CCN(CC)C(=O)C1=C(C)N(Cc2ccc(C(C)(C)C)cc2)C(=O)C(CC(=O)NCc2cccc3ccccc23)C1` (stereo not drawn), the inhibition is -9.92%.

With `Cc1ccc(N/N=C2\COC(C)(C)CC2=O)cc1`, the inhibition is 0.52%.

Turning to `CCOc1ccc(C2c3[nH]c4ccccc4c3CCN2Cc2cccn2-c2ncccn2)cc1` (stereo not drawn), the inhibition is 16.1%.

As to `COc1ccc(CCN2C(=O)C3CC=C(C)CC3C2=O)cc1OC` (stereo not drawn), the inhibition was 1.1%.

As to `CCOC(=O)C1(Cc2ccccc2C)CCCN(C(=O)CCc2c(C)noc2C)C1` (stereo not drawn), the inhibition was 3.81%.

As to `COc1cccc2cc(/C(C)=N/NC(=O)c3ccco3)oc12`, the inhibition is -10.7%.

Take `O=c1c2c(nc3cc(-c4cccc(Cl)c4)[nH]n13)CCCC2`: the inhibition is 40.3% (active).

As to `CC1(C)S[C@@H]2[C@H](NC(=O)COc3ccccc3)C(=O)N2C1C(=O)OCc1ccccc1` (stereo partly drawn), the inhibition is 3.84%.

With `Cc1ccc2cc(C#N)c(NCCNC(=S)NCCCN3CCOCC3)nc2c1`, the inhibition was 50.7% (active).

In the case of `O=C(NNC(=S)NC1CC2CCC1C2)c1ccc(Cl)cc1` (stereo not drawn), the inhibition is 62.7% (active).

Turning to `Cc1cccn2c(=O)c3cc(C(=O)NCCN4CCOCC4)c(=N)n(Cc4cccnc4)c3nc12`, the inhibition was 68.3% (active).

On to `COc1ccc(-n2cc(CN(C)Cc3n[nH]c(=O)[nH]3)c(-c3cccc(F)c3)n2)cc1`, for which the inhibition is 47.7% (active).

With `CC(=O)/C(=N\Nc1ccc(Cl)cc1Cl)Sc1cccc2cccnc12`, the inhibition is -3.61%.

As for `COc1ccc(Cl)cc1NC(=O)CN(C)C(=O)c1ccc2n[nH]nc2c1`, the inhibition was 7.09%.

As for `O=C(Nc1cc(-c2nn(CC(=O)N3CCCCC3)c(=O)c3ccccc23)ccc1N1CCOCC1)c1ccc(Cl)cc1`, the inhibition is 20.1%.

In the case of `O=S(=O)(NC1CC2CCC1C2)c1ccc(Cl)cc1` (stereo not drawn), the inhibition was -2.94%.

On to `COC(=O)C1(O)CC(C(C)C)=NN1C(=O)c1ccc(Cl)cc1` (stereo not drawn), for which the inhibition was 10.8%.

With `COc1ccccc1N1CCN(C(=O)c2ccc(NC3=NC4CS(=O)(=O)CC4S3)cc2)CC1` (stereo not drawn), the inhibition was 0.72%.

For `C=CCNC(=O)c1ccc2c3n(nc2c1)-c1ccc(C)cc1CO3`, the inhibition is 49.5% (active).

With `COc1ccc(-c2c(C#Cc3ccsc3)c3cc(-c4ccc(CN5CCOCC5)cc4)ccc3n2C)cc1`, the inhibition was 22.8%.

For `CS(=O)(=O)Nc1ccc(C2=NN(S(C)(=O)=O)C(c3cccs3)C2)cc1` (stereo not drawn), the inhibition is 51.1% (active).

Take `CCC(C)(C(=O)NC1CCCC1)N(C(=O)CNC(C)=O)c1ccc(C)cc1` (stereo not drawn): the inhibition was -5.51%.

In the case of `CC(=O)N1c2ccc(S(=O)(=O)N(C)CC(=O)N(C)Cc3ccccc3)cc2CC1C` (stereo not drawn), the inhibition was 1.96%.

For `Cc1ccc(/C=C2\CCn3c2nc2cc(C(=O)O)ccc2c3=O)c(C)c1`, the inhibition was 31.9%.

For `CCOC(=O)C1=C(N)N2C(=O)C(C)SC2=C(C(=O)OCC)C1c1cc(OC)c(OC)c(OC)c1` (stereo not drawn), the inhibition is -1.53%.

With `C=CCNC(=O)C1CC=CCC1C(=O)O` (stereo not drawn), the inhibition is 4.38%.

As for `COc1ccc(C2OC(=O)CC2C(=O)NC(C)C)cc1` (stereo not drawn), the inhibition was 4.68%.

Consider `CC(=O)c1ccc(NC(=O)c2ccc(-n3cncn3)c([N+](=O)[O-])c2)cc1`, for which the inhibition is -41.9%.

For the compound `COc1ccc([N+](=O)[O-])cc1NC(=O)COC(=O)/C=C/c1ccco1`, the inhibition was -34%.

Turning to `CC(C)c1cc(C(=O)N/N=C/c2ccoc2)c(O)c(C(C)C)c1`, the inhibition was 49.1% (active).

With `COc1ccc(N2CC(C(=O)N[C@@H](C)C(=O)N3CCCCC3)CC2=O)cc1` (stereo partly drawn), the inhibition was -5.41%.

In the case of `COc1cccc(NC(=O)CN(C)C(=O)/C=C/c2cn(-c3ccccc3)nc2-c2cccs2)c1`, the inhibition was 60.2% (active).

Turning to `COc1ccc(Br)cc1/C=N/Nc1ccc(Cl)c(C(=O)O)c1`, the inhibition was 45.1% (active).

On to `O=C(Cn1cc(/C=N/NC(=O)c2cccc(C(F)(F)F)c2)c2ccccc21)Nc1ccc(F)cc1`, for which the inhibition was 44% (active).

For the compound `CC(=O)Nc1ccc(S(=O)(=O)N(CCc2ccccc2)CC(=O)N/N=C/c2ccc(C(=O)O)cc2)cc1`, the inhibition is -5.24%.

Source of the values: PubChem BioAssay AID651699 (Sanford-Burnham Center for Chemical Genomics, 2012).
